Test results: the supplement of paper PMC6555819

tested on: RXRa DBDmut IVT, anti-RXR (DBD mutation: RXRa K156A/R161A, NR concentration 90 nM); assay: PBM binding z-score (relative to random genomic background probes); higher = stronger binding; sequences stand for … in GC…GCGATTGACAGCGTAGAATGAAGG
Outline: (§1)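 Regression normalization was applied to scanned fluorescence from custom Agilent 4×180K protein-binding microarrays. Before scanning, arrays were incubated 1 h with ligand-free nuclear receptor dimers, and binding was detected with antibodies against each partner (one per run). Binding z-scores use the random background probes as reference.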

| Sequence | PBM binding z-score |
| --- | --- |
| CGTCCAAGGTCAGAGAGGTCAGTCAATGCCGAGT | 3.32 |
| AGAATCAGGTTATTAAGATCAGGGAATTGCGGTC | 0.627 |
| GATACAGCGTCAAGGCCAGAGTACGCGTATTGAT | -0.11 |
| ATCTCTAGGTAACAAGTTCAGTGGAAGAGAGGAC | 1.13 |
| AGAATGAGGTTATCAAGATCAGGGAATTGCGGTC | 1.46 |
| GAGACTGGGGCAAAGCAGGTTACCATAAGGTTGG | -0.396 |
| CAGACTGGGGCATAAGGTTACCATAAGCCAGCCC | 0.105 |
| CTCGAAAGGTCGGTTGAGGTGCGTATACGGATAA | 0.676 |
| ATCGAAATGTCGAAGGTGAGTATACCCACCCGAA | -0.753 |
| TCTAGTTGGTCACGGTGGTCACACACGACGGGTA | 0.312 |
| AGAATGAGGTTATTTAGATCAGGGAATTGCGGTC | 2.53 |
| TAGCCTAGGTCATGGCCCAGTATACCACGCGAAC | 0.508 |
| GGTACGAGGGCATTCGAGTTGATAGCATGGCGAT | 3.01 |
| CGAACTCGGTCAGAACAGGACAGTGAAGGATGAT | 0.172 |
| CCTTACGGGTCCAGGTTATAGCACGGGTGGTACG | -0.824 |
| CCTATTAGTTGAGCATAAGGGCAACCGAAGCTCG | 0.381 |
| CCTGACGGGTCACTCCAGGTTATAGCATCGGAGT | 1.04 |
| CAAACTAGGTCACCGGAAGGTCAAATTCCGCATG | 2.13 |
| TGAATGAGGTTAAAGATTAGGGAACGTGGCGTCG | 1.09 |
| GCTATTAGTTGAAAGGGCTACCGAATGATTCTCG | 0.703 |

| Sequence | PBM binding z-score |
| --- | --- |
| TCAGACAGGTGAAGGTAACTCTGGTACGCAGTCG | 1.03 |
| ATCTCTAGGTCAGACTCAGTTCAGTGAAGAACGC | 1.47 |
| TAGCATAGGTCATTGGGCCAGTATAGTACGCATC | 1.58 |
| CCAACTAGGTCAAAGGTCAAAGTCGAGCCAACCA | 3.14 |
| CCTACTGGGCCAAAAGTCATTGATTCCAATGCTC | 0.0698 |
| GCTGATAGGTCAACTGATGGTCAGCTAAAGCTCG | 1.65 |
| CCTACTGGGCCACGCAAGGTCATTGATTCAGTGA | 0.396 |
| TCATATAGGTAAAGGTGAAAGTCGAACGATATGA | 0.845 |
| CGTCCAAGGTCGGCAGGTCAGTGAAAGCGACGTG | 1.36 |
| TCTAGCAGGCCAGATGGTCACTCAAGAGGTACGG | -0.141 |
| ACAGACAGGTGAGTGAAGTTAACTCAGCTGGACG | -0.397 |
| CAAACTAGGTCAAGGCCAAAGTCGGTTTGTGCCA | 1.81 |
| TAATATAGGTAAAAGGTGAAAGTCGGTGTGGTAA | 0.341 |
| GCTTGTAGATCAAGGATAAGAAAGACTAAGCTAA | -0.727 |
| TCGAGTAGGTGAGTCGGGGCATTCAGCCAACATA | 0.0607 |
| TATACAGGGTCAAAGGCCAGAGAACGAATGTCGA | 2.75 |
| CGAACTAGGTCATTGACAGGACAGTCAATAGTAA | 2.45 |
| CCTACTGGGCCAAAGGGCATTGATTCCAATGCTC | -0.785 |
| ATCCAAAGGTCGAAGGTGAGTATACCCACCCGAA | 0.893 |
| CCTAGCAGTCCAATCTGGGTCACTCAAGGCTTGA | 0.516 |

tested on: RXRa homodimer (NR concentration 180 nM); assay: as above
Outline: as §1

| Sequence | PBM binding z-score |
| --- | --- |
| CGTCCAAGGTCAGAGAGGTCAGTCAATGCCGAGT | 5.76 |
| AGAATCAGGTTATTAAGATCAGGGAATTGCGGTC | 0.596 |
| GATACAGCGTCAAGGCCAGAGTACGCGTATTGAT | -0.253 |
| ATCTCTAGGTAACAAGTTCAGTGGAAGAGAGGAC | 0.888 |
| AGAATGAGGTTATCAAGATCAGGGAATTGCGGTC | 2.19 |
| GAGACTGGGGCAAAGCAGGTTACCATAAGGTTGG | 0.474 |
| CAGACTGGGGCATAAGGTTACCATAAGCCAGCCC | 1.6 |
| CTCGAAAGGTCGGTTGAGGTGCGTATACGGATAA | 2.12 |
| ATCGAAATGTCGAAGGTGAGTATACCCACCCGAA | 0.434 |
| TCTAGTTGGTCACGGTGGTCACACACGACGGGTA | 0.842 |
| AGAATGAGGTTATTTAGATCAGGGAATTGCGGTC | 1.9 |
| TAGCCTAGGTCATGGCCCAGTATACCACGCGAAC | 3.73 |
| GGTACGAGGGCATTCGAGTTGATAGCATGGCGAT | 0.971 |
| CGAACTCGGTCAGAACAGGACAGTGAAGGATGAT | 0.348 |
| CCTTACGGGTCCAGGTTATAGCACGGGTGGTACG | 0.106 |
| CCTATTAGTTGAGCATAAGGGCAACCGAAGCTCG | 0.162 |
| CCTGACGGGTCACTCCAGGTTATAGCATCGGAGT | 3.59 |
| CAAACTAGGTCACCGGAAGGTCAAATTCCGCATG | 6.55 |
| TGAATGAGGTTAAAGATTAGGGAACGTGGCGTCG | 2.89 |
| GCTATTAGTTGAAAGGGCTACCGAATGATTCTCG | 0.0628 |

| Sequence | PBM binding z-score |
| --- | --- |
| TCAGACAGGTGAAGGTAACTCTGGTACGCAGTCG | 0.951 |
| ATCTCTAGGTCAGACTCAGTTCAGTGAAGAACGC | 1.67 |
| TAGCATAGGTCATTGGGCCAGTATAGTACGCATC | 4.77 |
| CCAACTAGGTCAAAGGTCAAAGTCGAGCCAACCA | 10.2 |
| CCTACTGGGCCAAAAGTCATTGATTCCAATGCTC | 0.153 |
| GCTGATAGGTCAACTGATGGTCAGCTAAAGCTCG | 4.91 |
| CCTACTGGGCCACGCAAGGTCATTGATTCAGTGA | 2.62 |
| TCATATAGGTAAAGGTGAAAGTCGAACGATATGA | 2.33 |
| CGTCCAAGGTCGGCAGGTCAGTGAAAGCGACGTG | 2.08 |
| TCTAGCAGGCCAGATGGTCACTCAAGAGGTACGG | -0.0633 |
| ACAGACAGGTGAGTGAAGTTAACTCAGCTGGACG | 0.359 |
| CAAACTAGGTCAAGGCCAAAGTCGGTTTGTGCCA | 2.77 |
| TAATATAGGTAAAAGGTGAAAGTCGGTGTGGTAA | 2.95 |
| GCTTGTAGATCAAGGATAAGAAAGACTAAGCTAA | -0.555 |
| TCGAGTAGGTGAGTCGGGGCATTCAGCCAACATA | -0.201 |
| TATACAGGGTCAAAGGCCAGAGAACGAATGTCGA | 7.14 |
| CGAACTAGGTCATTGACAGGACAGTCAATAGTAA | 2.29 |
| CCTACTGGGCCAAAGGGCATTGATTCCAATGCTC | 0.895 |
| ATCCAAAGGTCGAAGGTGAGTATACCCACCCGAA | 5.48 |
| CCTAGCAGTCCAATCTGGGTCACTCAAGGCTTGA | 0.768 |
